Source: PubChem BioAssay AID493030 (The Scripps Research Institute Molecular Screening Center, 2011)
About 1,500 (65%) of roughly 2,300 compounds were called active. So high a share suggests a set chosen from earlier hits. Not all results are given here. Values without a mark were called inactive.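 How the source made its calls: active means mean inhibition over three repeats above a set limit taken from the earlier primary screen (cut at about 30% in these data); inactive means the rest.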

Biological target: Platelet-activating factor acetylhydrolase 2, cytoplasmic (Homo sapiens) (UniProt Q99487)
Test: PAFAH2 enzyme inhibitors, confirmation, biochemical, fluorescence polarization, human (AID 493030);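 further: inhibitor blocks binding of rhodamine activity probe so polarization falls; 0% = enzyme with DMSO and 100% = wells lacking PAFAH2 protein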
Conditions: recombinant PAFAH2, FP-rhodamine activity probe, at 3.39 µM, active compounds read high

| SMILES | inhibition |
| --- | --- |
| COc1cc(/C=C/C(=O)OCC(=O)NCCCc2ccccc2)ccc1O | 35.2% (active) |
| CCCCN1Cc2c(nc3cc(-c4ccccc4)[nH]n3c2=O)C1=O | 5.46% |
| Cc1ccc(S(=O)(=O)N(C)C)cc1NC(=O)COC(=O)/C=C/c1cccs1 | 51.7% (active) |
| O=C(c1cccnc1)N(c1cc2sc(=O)oc2c2ccccc12)S(=O)(=O)c1ccccc1 | 25% |
| CC(=O)c1c(C)[nH]c(C(=O)OCC(=O)NCCC(C)C)c1C | 22.4% |
| Cc1cccc(C(=O)OCC(=O)Nc2ccc(F)cc2)c1 | 81.4% (active) |
| O=C(O)c1ccccc1N=N/C(=N/Nc1cc(S(=O)(=O)O)ccc1O)c1ccccc1 | 8.84% |
| O=C(COC(=O)c1cccc(Cl)c1)NC1CCCCCCC1 | 67.1% (active) |
| COc1ccc(/C=C/C(=O)OCC(=O)Nc2cccc(Oc3ccccc3)c2)c(OC)c1 | 34.4% (active) |
| O=C(Nc1nnc(SCc2ccccc2Cl)s1)c1cccc([N+](=O)[O-])c1 | 22.6% |
| CC(=O)Nc1ccc(C(=O)OCC(=O)Nc2ccc([N+](=O)[O-])cc2C(F)(F)F)cc1 | 34.5% (active) |
| COc1ccc(/C=C/C(=O)OCC(=O)NC2CCCCCC2)cc1OC | 79.4% (active) |
| Cc1ccc2c(c1)C1CN(C)CCC1N2C(=O)c1ccccc1NS(=O)(=O)c1ccc(F)cc1C (stereo not drawn) | 34.1% (active) |
| CC(C)CNC(=O)COC(=O)/C=C/c1ccco1 | 70.3% (active) |
| O=C(COC(=O)c1n[nH]c2ccccc12)Nc1ccccc1Br | 38.6% (active) |
| O=C(COC(=O)C1CCCCC1)Nc1ccc([N+](=O)[O-])cc1 | 40.8% (active) |
| CCN(CC)c1ccc(C(=O)OCC(=O)c2ccco2)cc1 | 40.6% (active) |
| C=CCOc1ccc(/C=C/C(=O)OCC(=O)NC(C)c2ccc(F)cc2)cc1 (stereo not drawn) | 32.5% (active) |
| COc1ccc(C(=O)O/N=C(\N)Cc2ccc(Cl)cc2Cl)cc1OC | 80.9% (active) |
| CC1CC1C(=O)OCC(=O)Nc1cccc(F)c1 (stereo not drawn) | 83.6% (active) |
| O=C(COC(=O)c1ccc(F)cc1)Nc1ccc2c(c1)OCO2 | 72.8% (active) |
| COc1cc(/C=C/C(=O)OCC(=O)Nc2cccc(Oc3ccccc3)c2)ccc1O | 61.8% (active) |
| NC(=O)Nc1ccc(C(=O)OCC(=O)NC2CCCc3ccccc32)cc1 (stereo not drawn) | 67.4% (active) |
| N#Cc1cccc(NC(=O)COC(=O)c2ccccc2C(=O)c2ccc(Cl)c([N+](=O)[O-])c2)c1 | 34.2% (active) |
| O=C(COC(=O)c1ccccc1)Nc1cccc(S(=O)(=O)N2CCOCC2)c1 | 33.4% (active) |

| SMILES | inhibition |
| --- | --- |
| O=c1oc(-c2ccco2)nc2sc3c(c12)CCCCC3 | 34.2% (active) |
| CS(=O)(=O)c1ccc(Cl)c(NC(=O)COC(=O)c2cccc(S(=O)(=O)N3CCCC3)c2)c1 | 21.3% |
| Cc1cc(C)cc(NC(=O)COC(=O)c2cc(C)oc2C)c1 | 61.5% (active) |
| COc1ccccc1CNC(=O)COC(=O)c1sc(C)nc1C | 21% |
| CC(=O)Nc1ccc(NC(=O)COC(=O)c2ccccc2C(=O)c2ccccc2)cc1 | 18.4% |
| O=C(OCc1nc2ccccc2[nH]1)C1CCCCC1 | 51.7% (active) |
| Oc1c(Cl)cc(Cl)c(Cl)c1Cc1c(O)c(Cl)cc(Cl)c1Cl | 23.1% |
| COc1ccc(NC(=O)CC(NC(C)c2ccccc2)C(=O)O)cc1 (stereo not drawn) | 1.53% |
| COc1ccc(C(=O)OCC(=O)NCC2CCCCC2)cc1S(=O)(=O)N1CCCc2ccccc21 | 60.8% (active) |
| CN(C)S(=O)(=O)c1cccc(NC(=O)COC(=O)/C=C/c2cccs2)c1 | 58.5% (active) |
| CCC(C)C(NC(=O)C1CCC(=O)N1C(=O)OCc1ccccc1)C(=O)NC(C(=O)N1CCCC1C(N)=O)C(C)CC (stereo not drawn) | 40.4% (active) |
| COCC1CCN(C(=O)c2ccc3oc(Cc4ccccc4)nc3c2)C1 (stereo not drawn) | 40.8% (active) |
| O=C(COC(=O)c1cccs1)NCc1cccs1 | 45.9% (active) |
| Cc1ccc(/C=C/C(=O)OCC(=O)Nc2cccnc2Cl)cc1 | 23.7% |
| CCc1c(SCCC(=O)O)nc2ccccc2c1C | -1.24% |
| O=C(COC(=O)c1cccnc1Cl)NC12CC3CC(CC(C3)C1)C2 | 74.8% (active) |
| CCc1ccc(C(=O)OCC(=O)Nc2cccc(S(=O)(=O)NC3=NCCCCC3)c2)cc1 | 51.8% (active) |
| O=C(COC(=O)c1ccccc1SCC(=O)N1CCCC1)Nc1ccccc1OC(F)F | 25.9% |
| Cc1cc(C(=O)NNC(=O)c2ccccc2O)c(C)o1 | 23.2% |
| Cc1ccc(Cl)cc1NC(=O)COC(=O)C1CCCCC1 | 17.7% |
| O=C(COC(=O)c1ccc2c(c1)OCCO2)NCc1ccccc1Cl | 78.9% (active) |
| Cc1ccc(NC(=O)COC(=O)C2CC2)cc1S(=O)(=O)N1CCOCC1 | 61.3% (active) |
| O=C(COC(=O)c1cccs1)Nc1ccccc1Cl | 55.6% (active) |
| COc1ccc(/C=C/C(=O)OCC(=O)NCc2cccs2)cc1OC | 56.9% (active) |
| COc1ccc(C(=O)OCC(=O)NCCCc2ccccc2)cc1OC | 53.5% (active) |

| SMILES | inhibition |
| --- | --- |
| COc1ccc(/C=N/N(C)C2=NS(=O)(=O)c3ccccc32)cc1OC | 9.39% |
| O=C(Nc1nnc(SCc2c(Cl)cccc2Cl)s1)c1cccc([N+](=O)[O-])c1 | 52% (active) |
| CCn1c(/C=N/NC(=O)c2ccc(OC)cc2)nc2ccccc21 | 6.41% |
| Cc1ccc(F)cc1S(=O)(=O)Nc1cccc(C(=O)N2CCCC(C(N)=O)C2)c1 (stereo not drawn) | 12.6% |
| CCC(C)c1ccc(NC(=O)COC(=O)C2CCCC2)cc1 (stereo not drawn) | 21.6% |
| Cc1ccc2c(=O)oc(N(C)C)nc2c1 | 38.2% (active) |
| O=C(COC(=O)/C=C/c1ccc(Br)o1)Nc1cccc(S(=O)(=O)N2CCOCC2)c1 | 26.4% |
| COc1ccc(S(=O)(=O)N2CCOCC2)cc1NC(=O)Cc1c(F)cccc1Cl | 24.1% |
| O=[N+]([O-])c1ccc(C=Nc2ccc(Cl)cc2Cl)s1 | 7.11% |
| O=C(COC(=O)/C=C/c1cccc(Cl)c1)NCc1cccs1 | 35% (active) |
| Cc1cc(C(=O)OCC(=O)Nc2ccccc2Cl)c(C)o1 | 31.5% (active) |
| O=c1oc(-c2ccccc2NS(=O)(=O)c2ccc(Cl)cc2)nc2ccccc12 | 76.7% (active) |
| O=C(ON=C1CCN(S(=O)(=O)c2ccccc2)CC1)c1ccc(Cl)cc1 | 87.2% (active) |
| O=C(COC(=O)c1ccccc1Cl)NC1CCCCCCC1 | 70.3% (active) |
| CC(NC(=O)COC(=O)c1ccc2c(c1)OCO2)c1ccccc1 (stereo not drawn) | 45.8% (active) |
| O=C(OCc1cn(-c2ccc(Cl)c(Cl)c2)nn1)c1ccccc1Cl | 43.1% (active) |
| O=C(COC(=O)C1CC2C=CC1C2)Nc1ccccc1 (stereo not drawn) | 69.6% (active) |
| Cc1cnc(NC(=O)CSc2c(Cl)cccc2Cl)s1 | 21.7% |
| CCc1ccc(C(=O)OCC(=O)NCC(F)(F)F)cc1 | 51.9% (active) |
| CC(C)(C)c1csc(NC2=NS(=O)(=O)c3ccccc32)n1 | 29.4% |
| Cc1c(Cl)cnc(NC(=O)COC(=O)C2CCCC2)c1Cl | 15.8% |
| COc1ccccc1Nc1nc(N)nc(CSC(=S)N2CCOCC2)n1 | 26.7% |
| COc1cccc(C(=O)n2ccc(-c3cccs3)n2)c1 | 11.4% |
| COc1ccc(C2=NN(c3nc4ccccc4s3)C(=O)C2)cc1 | 46.9% (active) |
| O=C(COC(=O)c1ccco1)Nc1ccc(Cl)cn1 | 33.1% (active) |

| SMILES | inhibition |
| --- | --- |
| O=C(COC(=O)/C=C/c1cccs1)NC1CCCCC1 | 87.9% (active) |
| Cc1ccc(C(=O)OCC(=O)Nc2ccc(Cl)cn2)cc1S(=O)(=O)N1CCOCC1 | 54.4% (active) |
| Cc1cc(C(=O)COC(=O)C2CC2)c(C)n1-c1ccc(F)cc1 | 36.1% (active) |
| COc1cc(C(=O)OCC(=O)NC23CC4CC(CC(C4)C2)C3)cc(OC)c1OC | 67.7% (active) |
| O=C(COC(=O)c1n[nH]c2ccccc12)NCc1ccccc1 | 28.3% |
| COc1ccc(OC)c(/C=C/C(=O)OCC(=O)Nc2ccc3c(c2)OCCO3)c1 | 48.2% (active) |
| Cc1cccc(/C=N/NC(=O)CNc2cccc3ccccc23)n1 | 30.5% (active) |
| Cc1ccc(NC(=O)COC(=O)C2C3CC4OC(=O)C2C4C3)cc1Cl (stereo not drawn) | 76% (active) |
| O=C(COC(=O)C12CC3CC(CC(O)(C3)C1)C2)NC12CC3CC(CC(C3)C1)C2 | 77.7% (active) |
| CCS(=O)(=O)c1ccc(O)c(NC(=O)COc2ccc(Cl)cc2)c1 | 60.8% (active) |
| COc1cc(NC(=O)COC(=O)c2ccc([N+](=O)[O-])s2)cc(OC)c1OC | 35.9% (active) |
| COc1ccc(C(=O)OCC(=O)c2ccc(Cl)s2)c(OC)c1OC | 73.5% (active) |
| COc1ccccc1CNC(=O)COC(=O)c1cccs1 | 41.8% (active) |
| COc1cccc(NC(=O)COC(=O)/C=C/c2ccco2)c1 | 77.9% (active) |
| COCCNC(=O)/C(C#N)=C/c1cccc(OCc2ccccc2)c1 | 12% |
| CCOc1ncccc1C(=O)OCC(=O)Nc1cccc(S(=O)(=O)N2CCCCCC2)c1 | 57.6% (active) |
| Cc1oc2cc(Br)c(O)c(Br)c2c1C(=O)c1ccccc1 | 49.5% (active) |
| O=C(COC(=O)c1ccccc1SCC(=O)NC1CCCCC1)NC1CCCCC1 | 73.7% (active) |
| CC(C)(C)c1ccc(/C=C2\Oc3c(ccc(O)c3CN3CCN(CCO)CC3)C2=O)cc1 | 66.7% (active) |
| Oc1oc(-c2ccccc2Br)nc1/C=N/c1ccccn1 | 52.6% (active) |
| N#Cc1ccccc1Sc1ccccc1C(=O)OCC(=O)NC1CCCCC1 | 21.3% |
| O=C(COC(=O)c1ccccc1C(=O)c1ccccc1)c1ccco1 | 33.5% (active) |
| CCC1OC(c2ccc([N+](=O)[O-])cc2)=Nc2ccccc21 (stereo not drawn) | 13.7% |
